Results reported in PubChem BioAssay AID1745846 (National Center for Advancing Translational Sciences (NCATS), 2022).
Out of some 1,400 compounds screened, about 30 (2%) were called active. Roughly 15% stayed inconclusive and do not appear here. The entries come from a sample that favours actives as a whole. Unmarked numbers belong to inactive results. The call rests on the fitted dose curve; in most records, active means well fitted inhibition curve with a large enough effect; inconclusive means small, poorly fitted or top-dose-only effect; inactive means flat fitted curve, though single readings scatter.

Assay: Firefly Luciferase Counterscreen for Inhibitors of ATXN expression
Conditions: luminescence; series mostly up to 57.5 µM; activity change, negative = inhibition: at the top concentration
Text: University of Utah School of Medicine, Salt Lake City, Utah
Spinocerebellar ataxia type 2 (SCA2) is a multisystem neurodegenerative disease caused by a dominantly acting mutation leading to expansion of a polyQ domain in the ataxin-2 protein (ATXN2). SCA2 patients develop progressive ataxia and later lose function in other neuronal systems. Prominent parkinsonian signs develop in some patients. Like many neurodegenerative disorders, no symptomatic or disease-modifying treatments are known.
The primary objective of the proposed research is to identify compounds inhibiting ATXN2 expression and to test them for efficacy in SCA2 mouse models. We have developed a cell-based assay paired with an in vivo mouse model using identical luciferase expression constructs. This approach takes advantage of an ATXN2-luciferase transgene, with the luciferase gene flanked by the upstream and downstream portions of the ATXN2 gene. Here we describe a 5-7 dose quantitative high thoroughput screen (qHTS) for compounds lowering ATXN2 expression. We screened the NIH Molecular Libraries Small Molecule Repository (MLSMR) and NCGC's mechanistically annotated (MIPE) and drug repurposing (NPC) collections of compounds for lowering expression of an ATXN2-luciferase reporter in HEK-293 cells. The assay is a multiplexed cell viability assay to ensure target reduction in the absence of cytotoxicity. Secondary qHTS assays included a CMV-luciferase reporter expressed in HEK-293 cells as well as a biochemical assay using recombinant luciferase to detect inhibitors of the reporter enzyme. Compounds that inhibit ATXN2 expression but is not cytotoxic were selected for confirmatory and secondary screens.
PROTOCOL TABLE (as described by Inglese J, Shamu CE and Guy RK. 2007)
SEQUENCE No. (e.g., 1, 2, 3, etc.); […] (e.g., Cells, Incubation, Reagent, etc.); VALUE; DESCRIPTION.
2; Compounds; 23 nL; Kalypsis pintool (Wako USA) equipped with a 1536-well pin head.
3; Enzyme; 1 uL; recombinant firefly luciferase (prepared in 50 mM Tris HCl pH7.5, 10 mM MgCl2, 0.05% BSA, 0.01% Tween20) at final concentration of 10 nM. Wells containing buffer only were used as control (set as 100% inhibition when normalizing data).
4; Incubation; 10 min; room temperature.
5; Detection; Luminescence; Viewlux plate reader (PerkinElmer).
NOTES (numbers refer to Sequence numbers above)
1. Luciferase substrate is added to 1536 well, Greiner white assay plate. Evaporation was prevented by covering assay plates with metal lids containing holes to allow gas diffusion.
2. Compounds were added in a dose response manner with the final concentrations of 57, 11.4, 2.28, 0.46, 0.091, 0.018, 0.0037 uM. Vehicle-only plates, with DMSO being pin-transferred to columns 5-48, were inserted uniformly at the beginning and the end of each library to monitor and record any shifts in assay performance.
3. Recombinant firefly luciferase (10 nM final concentration) is added to the assay plate.
5. End-point luminescence is then measured on the Viewlux (PerkinElmer) imager equipped with a clear emission filter using a 2 sec exposure.
Inglese J, Shamu CE and Guy RK, Reporting data from high throughput screening of small molecule libraries, Nature Chemical Biology, 2007, 3(8): 438-441. doi.org/10.1038/nchembio0807-438.
On the % scale 0 is the no-effect control and ±100 the full control effect; potency means the concentration at half of the fitted maximal effect.

SMILES | Potency | activity change, negative = inhibition [%]
NC(Cc1ccccc1)c1csc(Nc2ccc(C(F)(F)F)cn2)n1 (stereo not given) |  | 1.9
Cc1nc2ccccc2c(=O)n1/N=C/c1c(O)ccc2oc3c(c12)CCCC3 |  | -0.379
O=C(c1c(F)cccc1F)N1CCCC(c2nc(-c3ccc(Cl)cc3)no2)C1 (stereo not given) |  | -10.2
COc1ccc(CNC(=O)Nc2nc(C(N)Cc3ccc(Cl)cc3)cs2)cc1 (stereo not given) |  | -1.52
CC(C)[C@H](NC(=O)c1ccc(C(C)(C)C)cc1)C(=O)N1CCN(Cc2ccc3c(c2)OCO3)CC1 |  | -0.972
CCc1ccccc1OCC(=O)Nc1nc(-c2cccnc2)cs1 |  | -8.34
COc1ccc(S(=O)(=O)Nc2ccc(F)cc2)cc1N(C)S(=O)(=O)c1ccc(Cl)cc1 |  | -4.61
C[C@@H](CN1C2=NC[C@H](Cc3ccccc3)N2C[C@H]1Cc1ccc(O)cc1)NC(=O)CCC1CCCCC1 |  | 1.67
O=C(CNC(=O)c1ccccc1F)N/N=C/c1cc(Br)ccc1OC(=O)/C=C/c1ccco1 |  | -17.1
CC1(C)Cc2ccccc2C2=NNC(=O)C2=N1 |  | -3.52
COc1ccc(/C=C2\CN(Cc3ccccc3)C/C(=C\c3ccc(OC)c(O)c3)C2=O)cc1O |  | -1.84
NS(=O)(=O)c1ccc(CCNc2ncnc3c2c(-c2ccccc2)cn3-c2ccc(F)cc2)cc1 |  | -1.88
OC(CNCCc1ccccc1)COc1ccc(OCC(O)CNCCc2ccccc2)cc1 (stereo not given) |  | 3.74
CCn1c2ccccc2c2cc(/C=N/NC(=O)c3ccccc3)ccc21 |  | -10
O=C(Nc1nc2cc(Cl)ccc2s1)C1CCCN(S(=O)(=O)c2cccc3cccnc23)C1 (stereo not given) |  | -4.41
CC[n+]1c(/C=C/N(C)c2ccccc2)oc2ccc(F)cc21 |  | 2.57
Cc1cc(O)c(C)c(O)c1/C=N/NC(=O)c1cccnc1 |  | -2.83
Clc1ccc2c(NCc3ccccc3)ccnc2c1 |  | -5.63
CCCC[C@@H](CNC)NC[C@H](NCCCCC1CCCCC1)C(C)C |  | 1.22
Cc1sc(NC(=O)c2cc(-c3ccc(Cl)cc3)nc3ccccc23)c(C(N)=O)c1C | 25.1 µM (active) | 
CC(=O)Nc1ccc(N(CC(O)Cn2c3ccccc3c3ccccc32)S(=O)(=O)c2ccc(C)cc2)cc1 (stereo not given) |  | 1.22
Cc1ccc(N=Nc2ccc(O)c3ncccc23)cc1 |  | 3.5
O=C(CSc1nnc(-c2ccc(Br)cc2)o1)Nc1cccc(C(=O)O)c1 | 3.98 µM (active) | 
Cc1nc2c(OCc3ccc(C#N)cc3)cccn2c1N(C)Cc1cccs1 |  | 0.28
Cc1ccc(NC(=O)CN2C(=O)c3ccccc3S2(=O)=O)cc1C |  | -22.2

SMILES | Potency | activity change, negative = inhibition [%]
CC(Oc1ccc(F)cc1)C(=O)Nc1nc(-c2ccccn2)cs1 (stereo not given) |  | -4.9
C[C@@H]1CN([C@H](C)CO)S(=O)(=O)c2ccc(-c3ccc(C#N)cc3)cc2O[C@H]1CN(C)C(=O)Nc1cc(F)ccc1F |  | 4.48
CC(=O)NC(c1ccccc1)c1cc(Cl)c2cccnc2c1O (stereo not given) |  | -12.7
CCN1C(=O)/C(=C/c2nc3ccccc3c(=O)n2-c2ccccc2)c2ccccc21 |  | 0.962
COc1cccc2c1C1COC3C4CC(C(=O)O)C(C(C2)N13)N4C (stereo not given) |  | 2.05
O=C(Nc1nc(-c2ccccn2)cs1)c1ccccc1-n1cnnn1 |  | -18.3
CC1(C)C(C=C(Cl)Cl)C1C(=O)Nc1ccc([N+](=O)[O-])cc1 (stereo not given) |  | -1
O=C(N/N=C/c1sc(N2CCOCC2)nc1-c1ccccc1)c1ccccc1O |  | -18.3
COc1ccc(CC(N)c2csc(NC(=O)c3ccccc3OC)n2)cc1 (stereo not given) |  | -15.2
CC1CCCN(c2ncnc3c2cnn3-c2ccc(Cl)cc2)C1 (stereo not given) | 0.0891 µM (active) | 
C/C(=C\C(=O)c1ccc(Br)cc1)NNC(=O)c1ccc(O)cc1 |  | 2.14
NC(=O)c1cccc(-c2ccnc3c2CC(C(=O)Nc2cccc(Oc4ccccc4)c2)O3)c1 (stereo not given) |  | -7.75
CCCCOC(=O)/C=C\C(=O)NC(N)=O |  | 1.17
Cc1ccc(OCCCC(=O)NNC(=O)c2ccccn2)cc1 |  | -1.95
C=CCc1cccc(/C=N/NC(=O)C[n+]2ccccc2)c1O |  | 49.8
COc1ccc(-c2cc(C3CCN(c4ccc(C(C)=O)cc4[N+](=O)[O-])CC3)[nH]n2)cc1 |  | -6.65
O=C(NC1=CC(=O)c2ccccc2C1=O)c1ccccc1 | 12.6 µM (active) | 
O=[N+]([O-])c1ccc(NC(c2ccccc2)c2ccc3cccnc3c2O)cc1 (stereo not given) |  | 0.892
COc1cc(/C=C(/C#N)C(=O)NCCc2c[nH]c3ccccc23)ccc1OCc1ccccc1F |  | 1.42
NC(Cc1ccc(C(F)(F)F)cc1)c1csc(Nc2ccc(C(=O)c3ccccc3)cc2)n1 (stereo not given) |  | 0.547
COc1cccc(/C=N/NC(=O)c2c(C)nc3ccc(Cl)cn23)c1O |  | -11.2
O=C(CCc1ccccc1)NC(c1cccs1)c1cc(Cl)c2cccnc2c1O (stereo not given) |  | -2.15
Cc1ccc(S(=O)(=O)N(C)C)cc1NC(=O)c1cncc(Br)c1 |  | 3.55
COc1ccc(-c2csc(NC(=O)C3CCN(c4ncnc5sc(C)c(C)c45)CC3)n2)cc1OC |  | -2.92
O=C(Nc1ccccc1C(=O)Nc1nnc(C(F)(F)F)s1)c1ccccc1Cl | 22.4 µM (active) | 

SMILES | Potency | activity change, negative = inhibition [%]
CCN1CCS/C1=C\C=C\C1=[N+](CC)CCS1 |  | -3.22
CCC(c1nnnn1C1CCCC1)N(Cc1cccs1)Cc1cc2cc(C)ccc2[nH]c1=O (stereo not given) |  | 2.95
CC[n+]1ccccc1/C=C1\Sc2ccc(C)cc2N1C |  | -0.952
COc1ccc(C(NC(C)=O)c2cc(Cl)c3cccnc3c2O)cc1OC (stereo not given) |  | -18.1
Oc1ccccc1C(Nc1nccs1)c1ccc2cccnc2c1O (stereo not given) |  | -4.63
Cc1nnc(SCC(N)=O)n1CC1CCCO1 (stereo not given) |  | 0.593
Cc1ccc(C2CC(=O)Nc3c2ccc2ccccc32)cc1[N+](=O)[O-] (stereo not given) |  | -4.69
COc1cc(OC)cc(-c2cc3nc(C)c(CCC(=O)O)c(C)n3n2)c1 | 12.6 µM (active) | 
COC(=O)c1c(NC(=O)c2ccc([N+](=O)[O-])o2)sc2c1CCN(C(C)C)C2 |  | 0.611
CC(C)C1C(=O)N(Cc2cn(CCC3OCCO3)nn2)CCS(=O)(=O)N1Cc1ccc(-c2ccc(Cl)cc2)cc1 (stereo not given) |  | -3.28
Cc1cc2oc3cc(NCCC4CCCN4C)ccc3c(=O)c2cc1C (stereo not given) | 10 µM (active) | 
CC1=NN(c2nc3ccccc3[nH]2)C(=O)C1Cc1ccccc1 (stereo not given) | 25.1 µM (active) | 
O=C(Nc1cccc(Br)c1)c1cccc(OC(=S)N2CCOCC2)c1 |  | -13.5
O=C(Nc1nc(-c2ccccc2)cs1)c1ccccc1NS(=O)(=O)c1ccc(F)cc1 | 28.2 µM (active) | 
CN(C(=O)c1cnc(N2CCN(c3ncccn3)CC2)c2ccccc12)c1ccc(Cl)cc1 |  | 2.16
Clc1ccc(C[n+]2cc(-c3ccccc3)n3c2CCCCC3)c(Cl)c1 |  | 5.15
O=C(N/N=C/c1cc([N+](=O)[O-])ccc1O)c1c[nH]c2ccccc12 |  | -4.35
Cc1cc(/C=N/n2c(COc3ccccc3)nc3ccccc3c2=O)c(O)c([N+](=O)[O-])c1 | 15.8 µM (active) | 
CCn1c(C)cc(C(=O)COC(=O)c2ccccc2[N+](=O)[O-])c1C | 0.0178 µM (active) | 
CCc1nc2c(OCc3ccc(Cl)cc3)cccn2c1N(C=O)Cc1ccc(OC)cc1 |  | -3.69
CCOc1ccc(-n2c(-c3ccccc3)c[n+]3c2CCCCC3)cc1 |  | -2.5
CN1CCN(c2ccc(-c3cc(NC=O)c4ncc(-c5ccc(F)c(Cl)c5)n4c3)cc2)CC1 | 15.8 µM (active) | 
Cc1ccc(/C=C2/CNC/C(=C/c3ccc(C)cc3)C2=O)cc1 |  | -13
CS(=O)(=O)Nc1cccc(NC(=O)c2cccc3c(-c4cccc(C(N)=O)c4)coc23)c1 | 14.1 µM (active) | 
O=C(NC(Nc1ncc(S(=O)(=O)c2ccc([N+](=O)[O-])cc2)s1)(C(F)(F)F)C(F)(F)F)c1ccc(Cl)cc1 |  | -10.1

SMILES | Potency | activity change, negative = inhibition [%]
CC(C)n1cnc2c(N(C)c3ccccc3)nc(N(CCN(C)C)Cc3ccccc3)nc21 |  | 0.895
COc1ccc(CC2C(=O)NC(C)C(=O)N(C)C3Cc4ccc(cc4)Oc4cc(ccc4O)CC(C(=O)NC(C)C(=O)NC(C)C(=O)N2C)N(C)C3=O)cc1 (stereo not given) |  | -0.0052
Cc1cc(NC(c2cccnc2)c2ccc3cccnc3c2O)no1 (stereo not given) |  | -3.83
COc1cccc(NC(=S)/C(=C(\[O-])c2cc(C)n(-c3ccccc3F)c2C)[n+]2ccc(N(C)C)cc2)c1 | 15.8 µM (active) | 
O=C(CN1C(=O)c2ccccc2S1(=O)=O)c1ccc(Cl)cc1Cl | 0.562 µM (active) | 
COc1cc2nc(N(C)C)nc(N)c2cc1OC |  | -5.16
COc1ccc2oc(/C=C/N(C)C)c(C(=O)c3ccc(Cl)cc3)c2c1 |  | -4.4
O=C(CSc1n[nH]c(-c2ccccn2)n1)Nc1ccccc1 |  | -13.1
CC1(C(=O)Nc2cnc3ccccc3c2)CCN1C(=O)c1ccccc1CCc1ccccc1 (stereo not given) |  | -1.11
Cc1ccc(Cl)cc1N1CCN(C(=O)CCS(=O)(=O)c2ccc3c(c2)NC(=O)CO3)CC1 |  | 2.23
CCc1nn2cc(C(=O)c3cc(Cl)ccc3O)cnc2c1-c1ccc(F)cc1 |  | -7.19
O=C(N/N=C/c1ccc([N+](=O)[O-])s1)c1ccccc1 |  | -19.8
O=C(NCc1ccccc1)c1ccc(C(=O)N(C2CCCCC2)C2CCCCC2)cc1 |  | 0.27
CC(=NNc1nc2ccccc2o1)c1ncccn1 | 14.1 µM (active) | 
Cc1c(C(=O)N2c3ccccc3Sc3ccccc32)cccc1[N+](=O)[O-] |  | -0.615
COc1ccc2sc(-c3ccc(SC)cc3)c(-c3ccc(O)cc3)c2c1 |  | 2.23
COc1ccc(CC(N)c2csc(NC(=O)c3cccc(OC(F)(F)F)c3)n2)cc1 (stereo not given) |  | -2.7
O=C(N/N=C(\c1ccccc1)c1ccccn1)c1ccccc1Cl |  | -10.3
O=C(CSc1n[nH]c(-c2ccccn2)n1)Nc1ccc(F)cc1 |  | -11.7
O=C(CN1CCCC1)N/N=C/c1c(O)ccc2ccccc12 |  | -4.95
Cc1cc(C(=O)N/N=C/c2ccc([N+](=O)[O-])s2)n[nH]1 |  | -6.06
CC(NC1=CC(=O)c2cccnc2C1=O)C(O)c1ccccc1 (stereo not given) |  | -12.2
CCOC(=O)c1c(C)nn(-c2ccc(NC(=O)c3cccs3)cc2)c1C |  | -9.56
Oc1c(C(Nc2cccc(C(F)(F)F)c2)c2ccncc2)ccc2cccnc12 (stereo not given) |  | 0.225
NC(Cc1ccc(F)cc1)c1csc(NC(=O)NC(c2ccccc2)c2ccccc2)n1 (stereo not given) |  | 2.44
